Five compounds from PubChem BioAssay can be followed below.

Test [1] can be described thus: small molecules captured by biotinylated probe aFSTL3 – biochemical, small-molecule microarray, fluorescence 635/667, stem cell growth factor project, primary screen (AID 1064).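 Also: measures binding of the biotinylated anti-FSTL3 antibody to printed compounds.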 Conditions: higher = more signal.
Test [2] in a line: binders from COS7 lysate, DM2A8 probe, primary screen, torsin A project, cell lysate, small-molecule microarray, fluorescence 635/667 (AID 1065). The conditions noted are these: higher = more signal, COS7 lysate expressing mutant human TOR1A.
Test [3] in a line: small molecules captured by biotinylated probe aFGF2 – biochemical, small-molecule microarray, fluorescence 635/667, stem cell growth factor project, primary screen (AID 1067).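 Also: measures binding of biotinylated aFGF2 protein to printed compounds on slides; z-score merges feature fluorescence and signal-to-noise across triplicate slides.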 The conditions noted are these: higher = more signal.
A short description of test [4]: small molecules captured by biotinylated probe aFGF10 – biochemical, small-molecule microarray, fluorescence 635/667, stem cell growth factor project, primary screen (AID 1071).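 Also: score merges 667 nm spot intensity and signal to noise from triplicate slides.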 The conditions noted are these: higher = more signal.
Test [5] has as its target Neurogenic locus notch homolog protein 2 (Homo sapiens) (UniProt Q04721). In words: small molecules binding Notch2 protein – biochemical, small-molecule microarray, 635 nm fluorescence, stem cell growth factors, primary screen (AID 1073). Conditions: higher = more signal.
In test [6] the target is Pro-neuregulin-1, membrane-bound isoform (Homo sapiens) (UniProt Q02297). The experiment in a line: small molecules binding neuregulin-1 protein – biochemical, small-molecule microarray, fluorescence 635/667, psychiatric disease protein project, primary screen (AID 1075).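 Also: score combines 667 nm spot fluorescence with signal to noise.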 The conditions noted are these: NRG1 binding, 635 nm fluorescence, higher = more signal.
In test [7] the test system is Neuregulin-1 EGF-like domain. The experiment in a line: small molecules binding NRG1 EGF domain – biochemical, small-molecule microarray, 635 nm fluorescence, primary screen (AID 1081).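 Also: binding of the protein to compounds printed on small-molecule microarray slides.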 The conditions noted are these: higher = more signal.
Test [8] in a line: FRG1 expression reporter modulators in myotubes – cell-based, C2C12 myotubes, firefly/Renilla luciferase, luminescence, FRG1 inhibition for FSHD, primary screen (AID 1084). The conditions noted are these: FRG1 promoter luciferase, higher = more signal, called active from +8 up or from −8 down.
Test [9] in a line: small molecules captured by biotinylated probe aFST – biochemical, small-molecule microarray, fluorescence 635/667, stem cell growth factor project, primary screen (AID 1086).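 Also: score merges 667 nm fluorescence with signal-to-noise of each printed compound spot.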 Conditions: higher = more signal.
Test [10] in a line: binders of probe aHhip on microarray, primary screen, stem cell growth factor project, biochemical, small-molecule microarray, fluorescence 635/667 (AID 1087).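 Also: score merges spot fluorescence at 667nm with spot signal to noise ratio.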 The conditions noted are these: higher = more signal.
For test [11], the system named is PRMT1 (protein arginine N-methyltransferase 1). In words: small molecules binding arginine methyltransferase PRMT1 – biochemical, small-molecule microarray, 635 nm fluorescence, primary screen (AID 1088).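 Also: binding of Prmt1 protein to compounds spotted on small-molecule microarray slides.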 Conditions: higher = more signal.
The nature of test [12]: growth effects on S. cerevisiae YJM789 – YJM789 clinical isolate, OD600, 24 h, basal, primary screen (AID 1089).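 Also: growth of clinical yeast isolate S. cerevisiae YJM 789 seeded 1000 cells per well; test concentration not given here.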 The conditions noted are these: higher = more signal, called active from +8 up or from −8 down.
Test [13] in a line: S. pombe growth modifiers, basal conditions – strain 972, OD600, 24 h, no modulator, primary screen (AID 1090).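 Also: basal condition with compound alone and no growth modifier present; test concentration not given here.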 Conditions: S. pombe 972 growth, higher = more signal, called active from +8 up or from −8 down.
Test [14] is described as follows: budding yeast growth modifiers under rapamycin – strain BY4716, OD600, 96 h, primary screen (AID 1091). Also: test concentration not given here. Conditions: S. cerevisiae BY4716 + rapamycin, higher = more signal, called active from +8 up or from −8 down.
The target in test [15] is Torsin-1A-interacting protein 2 (Homo sapiens) (UniProt Q8NFQ8). In words: small molecules binding lysate-expressed LULL1 – cell lysate, human LULL1 lysate, 635/667 nm fluorescence, primary screen (AID 1092).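 Also: probe is lysate of COS7 cells overexpressing human LULL1; score merges per-feature 667 nm fluorescence with signal-to-noise.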 Conditions: small-molecule microarray, hLULL1 lysate binding, 635 nm fluorescence; higher = more signal.
Test [16] in a line: optical density change of DRC41 E. coli – strain DRC41, OD650, 24 h, E. coli filamentation project, primary screen (AID 1093).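 Also: MC1000 strain lacking acrAB efflux and sulA so SOS filamentation is blocked; test concentration not given here.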 The conditions noted are these: E. coli DRC41 growth, higher = more signal, called active from +8 up or from −8 down.
Test [17] can be described thus: probe aLefty2 binding to arrayed compounds – biochemical, biotinylated probe, 635/667 nm fluorescence, primary screen (AID 1094).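 Also: score merges spot fluorescence near 667 nm with spot signal-to-noise ratio.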 The conditions noted are these: small-molecule microarray, higher = more signal.
For test [18], the system named is Noggin (protein binding on small-molecule microarray). In words: small molecules binding Noggin protein – biochemical, 635/667 nm fluorescence, primary screen (AID 1095).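 Also: score merges 667 nm feature fluorescence with signal to noise over triplicate slides.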 The conditions noted are these: 635 nm fluorescence, higher = more signal.
For test [19], the target named is Neurogenic locus notch homolog protein 3 (Homo sapiens) (UniProt Q9UM47). The experiment in a line: small molecules binding NOTCH3 protein – biochemical, 635/667 nm fluorescence, primary screen (AID 1096). Conditions: small-molecule microarray, 635 nm fluorescence, higher = more signal.
Test [20] can be described thus: probe aEGFR binding to arrayed compounds – biochemical, biotinylated probe, 635/667 nm fluorescence, primary screen (AID 1097).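 Also: probe is a biotinylated anti-EGFR antibody binding compounds printed on slides; score combines fluorescence near 667 nm and signal to noise of each spot.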 The conditions noted are these: small-molecule microarray, higher = more signal.

The source made the active and inactive calls.

Sequence of Neurogenic locus notch homolog protein 2 (Homo sapiens) (Q04721 whole entry, looked up, canonical isoform): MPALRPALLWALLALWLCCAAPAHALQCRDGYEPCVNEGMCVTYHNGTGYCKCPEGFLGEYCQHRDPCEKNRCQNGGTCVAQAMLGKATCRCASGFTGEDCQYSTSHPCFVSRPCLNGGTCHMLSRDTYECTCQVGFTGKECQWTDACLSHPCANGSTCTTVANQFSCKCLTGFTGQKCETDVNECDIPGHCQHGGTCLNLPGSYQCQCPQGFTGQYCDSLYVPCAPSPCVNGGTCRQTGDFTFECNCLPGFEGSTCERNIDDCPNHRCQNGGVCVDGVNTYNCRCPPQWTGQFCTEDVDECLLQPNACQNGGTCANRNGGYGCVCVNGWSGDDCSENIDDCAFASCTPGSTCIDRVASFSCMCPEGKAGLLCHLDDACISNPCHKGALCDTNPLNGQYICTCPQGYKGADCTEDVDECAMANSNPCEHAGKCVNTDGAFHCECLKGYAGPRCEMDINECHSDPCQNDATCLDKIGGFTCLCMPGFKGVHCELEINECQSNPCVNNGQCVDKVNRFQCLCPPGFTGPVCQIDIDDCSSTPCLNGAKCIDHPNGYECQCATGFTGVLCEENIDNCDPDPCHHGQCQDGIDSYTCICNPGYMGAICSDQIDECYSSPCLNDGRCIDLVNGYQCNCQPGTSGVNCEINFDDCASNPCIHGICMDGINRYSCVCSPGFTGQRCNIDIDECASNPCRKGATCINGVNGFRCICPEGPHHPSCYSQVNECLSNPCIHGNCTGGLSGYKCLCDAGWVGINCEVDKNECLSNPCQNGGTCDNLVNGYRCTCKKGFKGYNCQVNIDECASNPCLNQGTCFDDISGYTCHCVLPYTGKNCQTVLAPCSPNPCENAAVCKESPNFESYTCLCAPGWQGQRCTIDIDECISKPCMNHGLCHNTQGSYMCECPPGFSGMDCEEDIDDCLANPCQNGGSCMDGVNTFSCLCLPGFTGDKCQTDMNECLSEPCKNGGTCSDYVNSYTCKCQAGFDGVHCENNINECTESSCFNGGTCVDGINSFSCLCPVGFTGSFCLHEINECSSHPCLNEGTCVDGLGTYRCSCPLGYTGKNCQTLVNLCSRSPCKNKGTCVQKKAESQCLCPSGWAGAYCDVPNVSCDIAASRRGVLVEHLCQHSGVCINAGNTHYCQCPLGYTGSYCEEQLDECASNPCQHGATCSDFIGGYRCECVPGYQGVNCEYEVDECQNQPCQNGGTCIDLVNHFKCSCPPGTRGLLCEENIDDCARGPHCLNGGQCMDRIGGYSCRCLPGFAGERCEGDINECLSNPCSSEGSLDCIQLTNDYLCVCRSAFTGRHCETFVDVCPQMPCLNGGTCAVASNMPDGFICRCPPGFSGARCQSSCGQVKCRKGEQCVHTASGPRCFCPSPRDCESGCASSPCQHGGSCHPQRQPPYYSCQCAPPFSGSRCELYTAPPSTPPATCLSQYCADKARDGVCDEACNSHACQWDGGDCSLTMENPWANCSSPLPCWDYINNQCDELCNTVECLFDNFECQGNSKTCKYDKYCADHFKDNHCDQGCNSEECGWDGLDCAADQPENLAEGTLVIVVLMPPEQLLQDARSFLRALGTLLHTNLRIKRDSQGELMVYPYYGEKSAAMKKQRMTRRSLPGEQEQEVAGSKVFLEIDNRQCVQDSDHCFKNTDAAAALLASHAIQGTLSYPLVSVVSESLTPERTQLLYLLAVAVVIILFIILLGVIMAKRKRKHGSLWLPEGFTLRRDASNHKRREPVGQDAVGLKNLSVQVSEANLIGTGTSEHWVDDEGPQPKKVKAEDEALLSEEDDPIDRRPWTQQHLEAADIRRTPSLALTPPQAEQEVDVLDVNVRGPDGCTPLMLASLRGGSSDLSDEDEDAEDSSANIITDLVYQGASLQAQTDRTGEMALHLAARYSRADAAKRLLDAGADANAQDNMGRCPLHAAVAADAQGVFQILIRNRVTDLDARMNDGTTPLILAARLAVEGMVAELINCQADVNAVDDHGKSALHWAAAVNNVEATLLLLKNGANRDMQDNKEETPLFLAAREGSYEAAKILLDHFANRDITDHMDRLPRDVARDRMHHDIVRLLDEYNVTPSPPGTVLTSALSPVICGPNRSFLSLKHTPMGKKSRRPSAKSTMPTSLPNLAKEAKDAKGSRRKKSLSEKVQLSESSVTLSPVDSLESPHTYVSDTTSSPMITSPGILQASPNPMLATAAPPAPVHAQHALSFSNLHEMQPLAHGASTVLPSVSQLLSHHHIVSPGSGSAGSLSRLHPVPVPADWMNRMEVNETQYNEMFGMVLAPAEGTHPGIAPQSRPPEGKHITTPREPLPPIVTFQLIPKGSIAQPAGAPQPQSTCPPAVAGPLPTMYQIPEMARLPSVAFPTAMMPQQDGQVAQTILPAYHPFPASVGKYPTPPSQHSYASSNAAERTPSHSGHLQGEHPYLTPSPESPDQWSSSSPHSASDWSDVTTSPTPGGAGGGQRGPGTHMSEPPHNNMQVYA
Sequence of Pro-neuregulin-1, membrane-bound isoform (Homo sapiens) (Q02297 whole entry, looked up, the tested form may be a part, canonical isoform): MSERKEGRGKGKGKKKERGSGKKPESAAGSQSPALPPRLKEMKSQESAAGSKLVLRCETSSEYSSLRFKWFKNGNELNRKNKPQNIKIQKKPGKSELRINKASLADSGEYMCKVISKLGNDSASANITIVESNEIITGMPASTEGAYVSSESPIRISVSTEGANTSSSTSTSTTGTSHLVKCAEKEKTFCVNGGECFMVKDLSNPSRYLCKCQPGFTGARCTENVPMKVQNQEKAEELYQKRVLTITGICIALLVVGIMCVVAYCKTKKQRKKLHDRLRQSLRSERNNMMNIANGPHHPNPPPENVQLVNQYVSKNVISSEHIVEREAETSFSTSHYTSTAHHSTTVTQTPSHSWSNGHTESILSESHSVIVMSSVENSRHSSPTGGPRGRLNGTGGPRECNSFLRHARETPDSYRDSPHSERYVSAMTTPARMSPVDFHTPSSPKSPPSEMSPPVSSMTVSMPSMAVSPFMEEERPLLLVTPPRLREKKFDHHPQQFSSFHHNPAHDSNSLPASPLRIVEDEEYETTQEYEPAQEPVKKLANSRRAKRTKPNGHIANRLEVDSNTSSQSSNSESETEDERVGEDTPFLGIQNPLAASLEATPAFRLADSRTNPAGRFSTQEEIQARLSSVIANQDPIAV
Sequence of Torsin-1A-interacting protein 2 (Homo sapiens) (Q8NFQ8 whole entry, looked up): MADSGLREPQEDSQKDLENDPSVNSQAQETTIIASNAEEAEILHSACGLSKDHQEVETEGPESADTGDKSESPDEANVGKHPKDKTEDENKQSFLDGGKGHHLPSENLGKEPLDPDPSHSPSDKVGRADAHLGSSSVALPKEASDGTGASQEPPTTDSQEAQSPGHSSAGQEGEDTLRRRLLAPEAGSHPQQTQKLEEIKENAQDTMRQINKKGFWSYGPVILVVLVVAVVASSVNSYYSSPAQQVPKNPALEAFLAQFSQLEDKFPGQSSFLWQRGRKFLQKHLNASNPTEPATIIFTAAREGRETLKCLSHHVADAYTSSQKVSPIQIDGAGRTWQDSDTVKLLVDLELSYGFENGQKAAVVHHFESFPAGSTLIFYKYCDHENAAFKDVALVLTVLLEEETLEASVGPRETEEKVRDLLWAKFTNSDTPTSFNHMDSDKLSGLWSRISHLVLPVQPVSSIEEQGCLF

On to `CC[C@@H]1C=C(C(=O)O)[C@H](c2ccc(Br)cc2)N1S(=O)(=O)c1ccc(C)cc1`, for which the composite z-score was determined as 0.191 in test [1]; 0.0963 in test [2]; 0.0746 in test [3]; 0.638 in test [4]; 1.26 in [5]; 1.93 in [6]. The composite z-score came out at 0.503 in [7]; 0.614 in test [9]; 0.141 in test [10]; 0.399 in test [11]; 2.7 in test [15]; 0.295 in [17]. Moreover, the values for the composite z-score in test [18], in [19] and in [20] were 0.37, 0.481 and -0.0512, respectively. Moreover, the z-score was -1.18 (inactive) in test [8]; -0.564 (inactive) in test [12]; 0.794 (inactive) in test [13]; -0.535 (inactive) in test [14]; -0.319 (inactive) in test [16].

`C[C@H]1C2[C@H](Cc3ccccc3)NC(=O)[C@]23C(=O)N[C@H](Cc2ccccc2)C(=O)N2CCC[C@H]2C(=O)NC/C=C\C/C=C/C3[C@@H]2O[C@]12C` (stereo not given in full): the composite z-score is -0.4 in [1]; -0.217 in test [2]; -0.0439 in [3]; 0.293 in [4]; 0.451 in test [5]; 0.455 in test [6]. Also, the composite z-score in test [7] is -0.473; in test [9], 0.0114; in test [10], -0.236; in test [11], 0.178; in test [15], 0.392; in [17], -0.175. Further, the composite z-score was 0.177 in [18], 0.492 in [19] and -0.13 in test [20]. For the same compound, the z-score in test [8] is 1.59 (inactive); in [12], -0.662 (inactive); in test [13], -1.06 (inactive); in [14], -1.19 (inactive); in [16], 0.132 (inactive).

`CCCC=C(CCC)[C@@H](NC(=O)c1cccs1)c1ccc(C(F)(F)F)cc1`: the composite z-score was 0.251 in test [1]; 0.654 in test [2]; -0.0515 in [3]; 0.383 in test [4]; 1.43 in test [5]; 0.393 in test [6]. Besides, the composite z-score in test [7] is 0.729; in test [9] it was 1.46; in test [10], -0.132; in test [11], 1.03; in test [15], 0.109; in [17] it was 0.291. Besides, the composite z-score stood at 0.989 in test [18], 1.09 in test [19] and 0.315 in [20]. Moreover, the z-score is 2.26 (inactive) in [8]; -0.522 (inactive) in test [12]; -2.1 (inactive) in test [13]; -0.851 (inactive) in [14]; -0.649 (inactive) in test [16].

Consider `CCCCCCc1nc(-c2cc(C)c(OC)c(C)c2)cc2c1[Si](C(C)C)(C(C)C)OC2`, for which the composite z-score in test [1] was 0.0546; in [2] it was -0.375; in test [3], -0.0507; in [4], -0.278; in test [5], -0.274; in test [6] it was -0.405. The composite z-score was -0.449 in [7]; -0.272 in test [9]; 0.35 in test [10]; 1 in test [11]; -0.0784 in test [15]; -0.0575 in [17]. In addition, the composite z-score in [18] is 0.187; in [19], -0.129; in test [20], -0.0828. For the same compound, the z-score was 0.515 (inactive) in test [8]; -0.389 (inactive) in test [12]; -0.114 (inactive) in [13]; -0.264 (inactive) in test [14]; 0.344 (inactive) in test [16].

Regarding `CN1C=C(C(=O)OCCS(C)(=O)=O)C(C(=O)OCCS(C)(=O)=O)=CC(c2ccc(CO)cc2)=CC1C1CC1` (stereo not given), the composite z-score in test [1] was -0.0965; in test [2], 0.528; in test [3], -0.0824; in [4], 0.0351; in test [5], -0.0701; in test [6], 1. The composite z-score in test [7] was 1.27; in test [9], -0.0993; in test [10], -0.0994; in [11], 0.522; in test [15], 1.33; in [17], -0.22. Further, the composite z-score in test [18] was 0.425; in test [19] it was 0.415; in [20] it was -0.103. In addition, the z-score in test [8] was 0.849 (inactive); in [12] it was 0.243 (inactive); in test [13], -1.34 (inactive); in test [14], 0.678 (inactive); in [16], 0.108 (inactive).
